# Screens from PubChem.
# Compounds with a hit are over-represented: about 10% of the library has one in this group of screens.
# FLuc inh-1: Photinus pyralis luciferase inhibition. Potency, µM (top dose mostly 115 µM), actives largely listed as inhibitors. purified P. pyralis luciferase, luminescence, biochemical. hit rate 2.5% among 76,000; also: % is scaled to controls: 0 for no effect and ±100 for the full control effect; nearly all actives have a fitted effect of over 65% in size
#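 Luminescence read by CCD imager after adding enzyme (10nM final) to wells holding compound, titrated in qHTS. Substrates 10uM each D-luciferin and ATP; buffer 50mM Tris acetate pH 7.5, 10mM Mg acetate, Tween-20, BSA.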
# NIH3T3 tox: cytotoxic compounds in NIH 3T3 cells. NIH 3T3 viability, CellTiter-Glo ATP luminescence, 48-72 h. hit rate 4.3% among 94,000. Potency, µM (highest dose often 96.7 µM), for inactives: at the highest dose activity change, negative = cytotoxicity, hits mostly inhibitors; also: % is scaled to controls: 0 for no effect and ±100 for the full control effect; nearly all actives have a fitted effect of over 55% in size
#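 Viability of NIH 3T3 cells after 48 or 72 hr compound treatment at 37 °C was assessed by CellTiter-Glo, with luminescence imaged following a 10 min room-temperature step.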
# hNpr1 antagonist: human Npr1 receptor antagonism | P16066 | HEK293 hNpr1 GloSensor cGMP, ANP-stimulated luminescence | Potency, µM (top dose mostly 46.3 µM), inactives show at the highest dose activity change, negative = inhibition, actives largely listed as inhibitors | hit rate 1.6% among 76,000 | AID 1347048; calls by dose curve; also: % is scaled to controls: 0 for no effect and ±100 for the full control effect; nearly all actives have a fitted effect of over 60% in size
#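 Compound pre-incubated 30 min at room temperature on GloSensor-loaded HEK293 cells stably carrying hNpr1 and the pGS-40F cGMP biosensor. Stimulation uses hNppA at 0.1 nM final; luminescence is taken at baseline and 20 min post-agonist.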
# GPT2 inh: blocks human glutamate pyruvate transaminase 2; Q8TD30; Recombinant GPT2, coupled pyruvate oxidase/HRP Amplex Red fluorescence; Potency, µM (doses to about 57.7 µM), for inactives: at the top dose activity change, negative = inhibition, most hits filed as inhibitors; hit rate 0.25% among 100,000; AID 1671188; also: % is scaled to controls: 0 for no effect and ±100 for the full control effect; nearly all actives have a fitted effect of over 60% in size
# Target sequence (Q8TD30 whole entry, looked up): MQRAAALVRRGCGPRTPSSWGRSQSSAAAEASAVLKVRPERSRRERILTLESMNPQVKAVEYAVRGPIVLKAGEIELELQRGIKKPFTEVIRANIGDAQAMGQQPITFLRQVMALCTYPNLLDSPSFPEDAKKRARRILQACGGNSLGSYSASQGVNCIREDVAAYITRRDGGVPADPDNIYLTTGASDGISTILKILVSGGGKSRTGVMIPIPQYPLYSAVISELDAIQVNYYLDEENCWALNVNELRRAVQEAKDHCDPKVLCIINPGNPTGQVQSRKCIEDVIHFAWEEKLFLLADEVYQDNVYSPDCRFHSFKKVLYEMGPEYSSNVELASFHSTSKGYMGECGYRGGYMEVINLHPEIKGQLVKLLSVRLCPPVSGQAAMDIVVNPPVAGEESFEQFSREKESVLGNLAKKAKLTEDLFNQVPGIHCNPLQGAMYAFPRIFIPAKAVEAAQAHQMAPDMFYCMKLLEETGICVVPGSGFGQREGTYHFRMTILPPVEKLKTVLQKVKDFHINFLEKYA
#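 Inhibition is scored from Amplex Red fluorescence generated when pyruvate oxidase and HRP act on pyruvate released by GPT2. Reactions contain 10ng/uL enzyme, 250uM a-KG and 2mM L-alanine and run 30 min at room temperature.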
# HEK cytotox: cytotoxic compounds in HEK 293 cells. HEK 293 viability, ATP luminescence (CellTiter-Glo), 48-72 h. Potency, µM (titrated, usually from 115 µM), for the others: at the highest dose activity change, negative = cytotoxicity, most hits filed as inhibitors. hit rate 6.6% among 94,000. AID 1345083; also: % is scaled to controls: 0 for no effect and ±100 for the full control effect; nearly all actives have a fitted effect of over 60% in size
#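 HEK 293 cells seeded at 250 cells/well were exposed to compound for 48 or 72 hr at 37 degree Celsius. Viability taken as ATP content by CellTiter-Glo luminescence.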
# FLuc SDR -ATP: stabilizes firefly luciferase without ATP | shares compounds with FLuc inh-1 | Purified FLuc-C-HiBiT, Nano-Glo HiBiT luminescence, no ATP | Potency, µM (highest dose often 32.7 µM), without a hit: top-dose activation (signal gain), hits mostly activators | hit rate 7.8% among 1,300; also: nearly all actives have a fitted effect of over 55% in size
# FLuc SDR ATP: firefly luciferase binding stabilization, ATP added | shares compounds with FLuc inh-1 | purified FLuc-C-HiBiT + ATP, HiBiT complementation luminescence | Potency, µM (titrated, usually from 32.7 µM), for the others: at the top dose activation (gain of signal), hits mostly activators | hit rate 8.7% among 1,300;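 also: signal reports ligand binding via conformational change of the enzyme rather than luciferase catalysis; % of control where 0% means no effect; nearly all actives have a fitted effect of over 55% in size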
# FLuc inh-2: firefly luciferase enzyme inhibition. hit rate 42% among 1,300. shares compounds with FLuc inh-1. purified FLuc-C-HiBiT enzyme, luciferin luminescence. AID 1963320. Potency, µM (top dose mostly 32.7 µM), for inactives: top-dose activity change, negative = inhibition, hits mostly inhibitors; also: % is scaled to controls: 0 for no effect and ±100 for the full control effect; nearly all actives have a fitted effect of over 70% in size
# * hit, by the source's call; i = inactive; ? = inconclusive; . = not tested or not shown; [ ] = another dose, or the depositor's remark. Unless noted, calls follow the shape of the dose curve; as a rule, active = well fitted curve in the direction sought with a large enough effect; inconclusive = small, poorly fitted or top-dose-only effect, or another doubt; inactive = no such curve, though single readings can be large; an effect the other way counts as inactive or inconclusive. Potency is read from the fitted curve at half-maximal effect.
SMILES,FLuc inh-1,NIH3T3 tox,hNpr1 antagonist,GPT2 inh,HEK cytotox,FLuc SDR -ATP,FLuc SDR ATP,FLuc inh-2
Cc1noc(C)c1-c1ncc2c(n1)OCCN(Cc1ccccc1)C2=O,i,?,-7.7%[70.6 µM],-8.6%[88.5 µM],-40.5%[172 µM],.,.,.
COCCNC(=O)[C@H]1C[C@H](Oc2ccccc2)CN1Cc1cccn1C,i,-1.4%,4.9%,-16.0%,?,.,.,.
CC1Oc2ccc(NC(=O)c3ccc(F)cc3)cc2CN(Cc2ccccc2Cl)C1=O (centres undefined),i,?,-9.0%,?,?,.,.,.
CCOC(=O)N1CCc2c(sc(NCc3ccc(OCC)cc3)c2C(=O)Nc2ccc(OC)cc2OC)C1,.,.,.,.,.,12.9%,?,3.94µM*
COc1ccc(-c2ccc3ncc(Nc4ccc5c(c4)OCO5)n3n2)cn1,i,?,-13.4%[70.6 µM],?,?,.,.,.
Cc1ccc(NC(=O)c2ccc3snnc3c2)cc1C,.,.,.,.,.,17.7%,?,?
CCC(O)c1cc2n(n1)CCN(c1nc(-c3ccccc3)nc3c1CCC3)C2 (centres undefined),i,?,4.6%,1.4%,?,.,.,.
COc1ccc(-c2ccc3c(n2)c(=O)ncn3Cc2ccccc2)cc1OC,i,?,-1.3%[70.6 µM],?,-16.9%[172 µM],.,.,.
COC(=O)c1cccc(-c2noc(-c3ccccc3F)n2)c1,.,.,.,.,.,22.2%,18.4%,?
COc1ccc(NC(=O)c2cc3ccccc3o2)c(OC)c1,.,.,.,.,.,19.5%,14.2%,?
Cc1nc(C(=O)N2CC[C@H](NS(=O)(=O)c3cn(C)cn3)C[C@H]2C(=O)N[C@H](Cc2ccccc2)C(N)=O)cs1,i,-4.2%,2.0%,-0.5%,-1.9%,.,.,.
COCC(=O)N1CCC(Cc2ccc(C(N)=O)cc2)CC1,i,-5.4%,-1.1%,i,-1.5%,.,.,.
O=C(Cc1cccnc1)N1CCCC(c2nc(CCOc3ccc(F)cc3)no2)C1 (centres undefined),?,-27.4%,-29.8%,0.8%,?,.,.,.
Cc1csc(NC(=O)c2nc3c(o2)CCN(Cc2ccccc2F)CC3)n1,4.47µM*,?,-21.5%[70.6 µM],-14.4%[88.5 µM],?,?,17.7%[49.3 µM],?
CCc1ccccc1NC(=O)c1cc2c(=O)[nH]c(C)cn2n1,12.6µM*,i,-5.3%,3.3%,-2.5%,16.7%,13.0%,?
CN1C(=O)c2cccn2CC1CNC(=O)c1ccccc1F (centres undefined),i,-3.2%,-0.4%,0.9%,i,.,.,.
CN1CCN(c2ccc(-c3cccc(N)c3)nn2)CC1,11.2µM*,i,?,i,-1.4%,29.5%,?,6.24µM*
O=C(NCc1nc(-c2cccc(F)c2)c(-c2ccccn2)[nH]1)[C@@H]1CCCCN1,i,-6.7%,1.7%,-7.4%,?,.,.,.
Nc1ncnc2c1ncn2[C@H]1O[C@H](CO)[C@@H](O)[C@@H]1O,.,.,.,.,.,11.5%,10.2%,2.4%
Brc1ccccc1-c1nc(-c2ccccc2)no1,.,.,.,.,.,21.8%,?,3.51µM*
O=C(Nc1ccccc1)C1CCN(C(=O)c2ncn3c2COC(c2ccccc2)C3)CC1 (centres undefined),2µM*,i,?,i,-29.7%,15.5%,1.57µM*,1.57µM*
COc1cc(OC)cc(C(=O)Nc2ccccc2-c2nc3ccccc3s2)c1,.,.,.,.,.,12.4%,9.8%,-4.2%
CN1CCC(OC2CCN(S(=O)(=O)c3cccc(Br)c3)CC2)CC1,i,?,-19.4%,1.6%,?,.,.,.
Cc1ccc(-c2nc(-c3ccccc3)no2)c(Cl)c1,.,.,.,.,.,3.94µM*,3.51µM*,0.197µM*
Cc1cccc(OCC(=O)N2CCC(n3cc(-c4nc(C(C)C)no4)nn3)C2)c1 (centres undefined),i,-7.7%,1.6%,i,-3.8%,.,.,.
SMILES,FLuc inh-1,NIH3T3 tox,hNpr1 antagonist,GPT2 inh,HEK cytotox,FLuc SDR -ATP,FLuc SDR ATP,FLuc inh-2
Cc1cccc(NC(=O)c2ccc(-c3ccccc3)s2)c1,.,.,.,.,.,24.9%,16.7%,2.79µM*
CN1CCN(c2cc(=O)c3ccnc(Nc4ccccn4)c3o2)CC1,i,?,0.8%[70.6 µM],4.3%[88.5 µM],-5.7%[172 µM],.,.,.
COc1ccc(NC(=O)c2cn3cc(-c4cccc(OC)c4)sc3n2)cc1,.,?,.,i,?,.,.,.
COc1ccc(/C=C/c2ccc3c(c2)C(=O)N2CC[C@H](NC(=O)COCC(=O)O)[C@H]2C(=O)N3)cc1,7.94µM*,?,-2.3%,i,?,?,?,9.89µM*
CC(C)n1cnnc1CN(C)c1nc(N)nc2nc[nH]c12,i,1.0%,2.3%,-6.6%,-7.1%,15.1%,8.0%,-2.8%
CCn1c(=O)c(C(=O)Nc2ccc(C(C)=O)cc2)nc2ccccc21,.,.,.,.,.,?,?,?
COc1ccc(C(=O)N[C@@H]2CCC[C@@H]2C(=O)NCCCn2cccn2)cn1,i,-5.4%,-3.8%,i,i,.,.,.
CNC(=O)c1cccc(-c2cnc(NC(=O)c3ccncc3)c3c2CCO3)c1,12.6µM*,?,-15.2%[70.6 µM],-4.9%[88.5 µM],-14.9%[172 µM],23.4%[49.3 µM],?,?
CC1(NC(=O)C2CC2)CN(Cc2nc(-c3ccccc3OCc3ccccc3)cs2)C1,7.94µM*,?,-14.1%[70.6 µM],1.7%[88.5 µM],79.4µM*,19.0%[49.3 µM],12.8%[49.3 µM],?
O=C(C1CC1)N1CCC2(CCCCO2)CC1,i,i,1.0%,-9.2%,-3.8%,.,.,.
CS(=O)(=O)N1CCC(C2CCN(C3CCOCC3)C2)CC1 (centres undefined),i,3.6%,4.4%,i,i,.,.,.
Cc1ccsc1C(=O)N1CCCN(C)c2ccccc21,i,?,-22.0%,-1.9%,?,.,.,.
CCc1ccc(NC(=O)C2CCN(C(=O)c3ncn4c3COC(c3ccccc3)C4)CC2)cc1 (centres undefined),5.01µM*,-27.4%,-16.6%,3.1%,?,12.5%,?,3.94µM*
Cc1nn(-c2ccccc2)c2c1C(C(C)C)N(C1CCN([S+](=O)([O-])c3ccccc3)CC1)C2=O (centres undefined),.,2.0%,.,.,1.2%,.,.,.
